Growth data for 7 compounds are collected here from PubChem BioAssay (NCI).

“And” between values parts separate entries of the source, which are not always exact repeats. Equal entries are not always repeated. Compounds without any hit were thinned out: in the full panel of roughly 83,000, 20% have a hit.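 96-well plates, one dose, 48 hours. Percent growth reported; active if below 10.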 The source made the active and inactive calls.

What all share (experiment): NCI-60 one-dose screen, 48 h (100 = growth as untreated, 0 = no growth, -100 = all killed)
Holding throughout (conditions): 10 µM unless noted

Test [1] concerns NCI-H23 lung.
Test [2] relates to NCI-H226 lung.
Test [3] concerns NCI-H322M lung.
Test [4] has as its system HOP-62 NSCLC.
For test [5], the system named is NCI-H460 lung.
Test [6] relates to HOP-92 NSCLC.
The test system of test [7] is NCI-H522 lung.
For test [8], the system named is A549/ATCC NSCLC.
In test [9] the test system is 786-0 renal.
Test [10] deals with COLO 205 colon.
Test [11] concerns DU-145 prostate.
Test [12] concerns K-562 leukemia.
Test [13] relates to MALME-3M melanoma.
Test [14] has as its system MDA-MB-231 breast.
The subject of test [15] is RXF 393 renal.
The subject of test [16] is SF-268 CNS.
The test system of test [17] is SF-295 CNS.
Test [18] deals with SF-539 CNS.
Test [19] deals with UACC-257 melanoma.
Test [20] concerns M14 melanoma.

`C#CCN(C)CCCOc1ccc(NCc2ccc(/C=C/C(=O)NO)cc2)cc1Cl`: the growth is -24% (active) in [1]; -11.7% (active) in [2]; 9.85% (active) in test [3]; 3.99% (active) in test [4]; 4.27% (active) in test [5]; -27.6% (active) in test [6]. The growth in test [7] was 2.32% (active); in test [8], -3.43% (active); in test [9], -2.14% (active); in test [10] it was -24.4% (active); in [11], 13.7% (inactive); in [12], 15.3% (inactive). The growth was 4.84% (active) in test [13]; 16.1% (inactive) in test [14]; -56.2% (active) in test [15]; 12.9% (inactive) in test [16]; -65.5% (active) in test [17]; -7.77% (active) in test [18]. In addition, the growth is 21% (inactive) in test [19] and 0.456% (active) in test [20].
With `CCCCCCCCCC(=O)NC(C)(C)C(=O)N1CCC[C@H]1C(=O)N[C@@H](CC(C)C)C(=O)N[C@@](C)(CC)C(=O)N[C@@H](CCC(N)=O)C(=O)N[C@H](CCC(N)=O)C(=O)NC(C)(C)C(=O)NC(C)(C)C(=O)N[C@@H](CCC(N)=O)C(=O)N[C@H](CC(C)C)C(=O)N[C@H](CO)CC(C)C`, the growth in [1] is -85.9% (active) and -32.1% (active); in [2], -71.3% (active) and -31.6% (active); in test [3], -88.1% (active) and 18.4% (inactive); in [4], -70.9% (active) and -64.1% (active); in test [5], -83.6% (active) and -71% (active); in test [6], -91.1% (active) and -43.9% (active). Moreover, the growth in test [7] was -83.3% (active) and -75.7% (active); in [8] it was -72% (active) and 49.1% (inactive); in test [9] it was -82.1% (active) and -64.3% (active); in [10], -63% (active) and -63.6% (active); in test [11], -97.6% (active) and -52.1% (active); in [12] it was -81.3% (active) and 23% (inactive). The growth in [13] was -91.4% (active) and -84.4% (active); in test [14], -92.8% (active) and -95.8% (active); in test [15] it was -92.3% (active) and -46.4% (active); in [16] it was -68.6% (active) and -46.2% (active); in test [17], -92.1% (active) and -84.6% (active); in [18] it was -97.7% (active) and -99% (active). The growth was -95% (active) and -74% (active) in test [19]; -77.5% (active) and -65.7% (active) in test [20].
`CN1CCN(c2ccc(Nc3nc(NCCCNS(=O)(=O)c4ccccc4)c4sccc4n3)cc2)CC1`: the growth is 90.6% (inactive) in [1]; 111% (inactive) in test [2]; 80.3% (inactive) in [3]; 105% (inactive) in test [4]; 36.9% (inactive) in test [5]; 59.2% (inactive) in test [6]. Besides, the growth was 44.8% (inactive) in test [7]; 62% (inactive) in [8]; 7.25% (active) in test [9]; 49.2% (inactive) in [10]; 56.4% (inactive) in test [11]; 16.7% (inactive) in [12]. In addition, the growth in [13] is -42.8% (active); in test [14] it was 38.1% (inactive); in [15], -29.8% (active); in test [16], 64.2% (inactive); in test [17] it was 38.4% (inactive); in test [18], -71.4% (active). The growth is -15.6% (active) in test [19] and -9.06% (active) in [20].
On to `O=C(Nc1cccc(Cl)c1)Nc1nc2cc([N+](=O)[O-])ccc2o1`, for which the growth was 38.4% (inactive) in [1]; 56.1% (inactive) in [2]; 37.4% (inactive) in test [3]; 58% (inactive) in test [4]; 26.5% (inactive) in test [5]; -4.19% (active) in [6]. Also, the growth was 18.2% (inactive) in test [7]; 44.6% (inactive) in test [8]; 44.2% (inactive) in test [9]; 75.1% (inactive) in [10]; 52.7% (inactive) in test [11]; 37.8% (inactive) in test [12]. In addition, the growth is 29.7% (inactive) in [13]; 61.4% (inactive) in [14]; 67.4% (inactive) in [15]; 37.3% (inactive) in test [16]; 51% (inactive) in [17]; 59.4% (inactive) in test [18]. Also, the growth was 54.6% (inactive) in test [19] and 39.5% (inactive) in [20].
For `CC1CCN(CC(=O)Nn2c(COc3ccccc3)nc3ccccc3c2=O)CC1`, the growth in [1] was 91.7% (inactive); in test [2] it was 84.6% (inactive); in test [3], 95.4% (inactive); in test [4] it was 91.9% (inactive); in [5] it was 90.6% (inactive); in [6], 96.2% (inactive). The growth in test [7] is 75.4% (inactive); in test [8], 90.9% (inactive); in [9] it was 99% (inactive); in test [10], 84.1% (inactive); in [11] it was 101% (inactive); in test [12], 32.2% (inactive). In addition, the growth is 79.5% (inactive) in test [13]; 78.4% (inactive) in test [14]; 94.2% (inactive) in test [15]; 99.4% (inactive) in [16]; 96.9% (inactive) in test [17]; 88.6% (inactive) in [18]. Moreover, the growth in test [19] was 95.4% (inactive); in test [20] it was 78.9% (inactive).
As to `Brc1cccc(-c2cc(-c3cnc4c(c3)OCCO4)n[nH]2)c1`, the growth in [1] is 52.4% (inactive); in test [2] it was 65.6% (inactive); in test [3] it was 45.2% (inactive); in test [4], 65% (inactive); in [5] it was 17.4% (inactive); in test [6] it was 101% (inactive). The growth in [7] was 19.6% (inactive); in [8], 36.8% (inactive); in [9], 79% (inactive); in [10] it was 34.9% (inactive); in test [11], 70.4% (inactive); in test [12], 16.6% (inactive). The growth in test [13] is 37% (inactive); in test [14], 68.8% (inactive); in [15], 47.9% (inactive); in [16] it was 76.5% (inactive); in [17] it was 51.5% (inactive); in test [18], 47.6% (inactive). Also, the growth in test [19] is 73.2% (inactive); in [20], 27.1% (inactive).
Turning to `C/C=C/CC(C)C(O)[C@H](NC(=O)[C@@H]1CCCN1C(=O)[C@](C)(CC)NC(=O)CCCCCCCCC)C(=O)N[C@@](C)(CC)C(=O)N[C@@H](CCC(N)=O)C(=O)N[C@H](CCC(N)=O)C(=O)NC(C)(C)C(=O)NC(C)(C)C(=O)N[C@@H](CCC(N)=O)C(=O)N[C@H](CC(C)C)C(=O)N[C@H](CO)CC(C)C` (stereo not given in full), the growth is 68.4% (inactive) and -71.3% (active) in test [1]; 49% (inactive) and -24.9% (active) in [2]; 69.8% (inactive) and -15.9% (active) in [3]; 56.3% (inactive) and -78.5% (active) in test [4]; 63.6% (inactive) and -72.2% (active) in test [5]; 75.3% (inactive) and -53.5% (active) in test [6]. Moreover, the growth in test [7] is 14.7% (inactive) and -74.4% (active); in test [8], 76% (inactive) and 9.75% (active); in test [9], 47.7% (inactive) and -80.3% (active); in [10], 48.7% (inactive) and -50.7% (active); in test [11] it was -21.7% (active) and -48.7% (active); in [12] it was 14.5% (inactive) and 10.4% (inactive). Further, the growth in test [13] is 29.9% (inactive) and -95.9% (active); in test [14], 63.4% (inactive) and -96% (active); in test [15], 0.95% (active) and -63% (active); in test [16], 20.8% (inactive) and -63.8% (active); in test [17] it was 11.3% (inactive) and -81.6% (active); in test [18], 39.5% (inactive) and -100% (active). For the same compound, the growth in [19] was 21.1% (inactive) and -71.1% (active); in [20], 54.7% (inactive) and -71.4% (active).
